SSB-PriA inh: K. pneumoniae PriA-SSBct interaction inhibition | AlphaScreen SSBct-PriA binding, biotinylated peptide | inhibition, % at 33 µM | actives 0.6% (n = 430,000) | AID 1272365; in the data active means inhibition mostly above about 37%, no sharp cut-off; inactive means mostly below about 20%;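 further: plate controls were negative control peptide for no effect and reference peptide for full effect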
RecA splice inh: inhibitors of M. tuberculosis RecA intein splicing. cell-free RecA intein splicing, fluorescence. inhibition, % (concentration not given with the values). actives 0.75% (n = 290,000); in the data active means inhibition above about 30%;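 further: 0% = vehicle wells and 100% = reference inhibitor control wells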
Target sequence (P9WHJ3 whole entry, looked up, canonical isoform): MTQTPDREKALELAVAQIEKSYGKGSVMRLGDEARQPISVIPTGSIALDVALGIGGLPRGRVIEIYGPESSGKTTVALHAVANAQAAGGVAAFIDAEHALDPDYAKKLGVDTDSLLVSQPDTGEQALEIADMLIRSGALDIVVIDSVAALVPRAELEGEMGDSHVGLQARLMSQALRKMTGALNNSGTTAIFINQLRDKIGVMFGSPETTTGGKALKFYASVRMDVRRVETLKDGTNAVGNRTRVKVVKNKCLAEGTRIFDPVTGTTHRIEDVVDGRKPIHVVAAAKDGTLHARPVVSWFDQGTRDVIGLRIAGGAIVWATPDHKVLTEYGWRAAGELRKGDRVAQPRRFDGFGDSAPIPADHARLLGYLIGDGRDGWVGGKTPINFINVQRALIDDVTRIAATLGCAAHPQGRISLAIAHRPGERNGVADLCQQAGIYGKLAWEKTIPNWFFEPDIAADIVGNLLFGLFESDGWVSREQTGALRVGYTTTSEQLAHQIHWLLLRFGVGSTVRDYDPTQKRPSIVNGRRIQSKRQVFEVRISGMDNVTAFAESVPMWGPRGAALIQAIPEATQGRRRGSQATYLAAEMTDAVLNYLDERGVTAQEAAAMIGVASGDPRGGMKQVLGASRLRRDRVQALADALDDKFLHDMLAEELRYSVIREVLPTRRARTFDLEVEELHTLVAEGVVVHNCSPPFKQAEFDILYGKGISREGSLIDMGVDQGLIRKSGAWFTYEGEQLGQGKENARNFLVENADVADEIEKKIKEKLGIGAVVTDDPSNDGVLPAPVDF
CCHF vOTU inh-1: CCHFV vOTU protease inhibition; inhibition, % at 11.5 µM; AID 651958; actives 0.55% (n = 370,000); Pep-AMC fluorescence; further: 0% = vehicle wells with enzyme and 100% = no enzyme wells
3CLpro inhibitor: SARS-CoV 3CLpro protease inhibition; P0C6X7; AID 1706; recombinant SARS-CoV 3CLpro, quenched FRET peptide cleavage; actives 0.14% (n = 290,000); inhibition, % at 6 µM; in the data active means inhibition above about 12%
DUSP3 inh: DUSP3 (human) phosphatase inhibition; P51452; recombinant VHR phosphatase, pNPP absorbance; inhibition, % at 13.3 µM; actives 0.52% (n = 290,000); AID 1654; in the data active means inhibition above about 50%
CCHF vOTU inh-2: confirmation of CCHF virus vOTU protease inhibitors; Recombinant CCHFV vOTU, Pep-AMC fluorescence; inhibition, % at 11.5 µM; actives 17% (n = 1,900); shares compounds with CCHF vOTU inh-1; AID 686976
* marks the source's active call; other numbers are inactive results; i = inactive; / = no result given. Hits are enriched below; roughly 1.7% of the tested compounds scored in any of these assays. Unless noted, no stated cut-off is given here; in the data, active means inhibition above about 30%; inactive means the rest.

SMILES	SSB-PriA inh	RecA splice inh	CCHF vOTU inh-1	3CLpro inhibitor	DUSP3 inh	CCHF vOTU inh-2
O=C(Nc1ccc2ccccc2c1)c1cnccn1	3.0	4.8	-7.3	-3.4	10.8	/
Nc1cnn(Cc2ccccc2F)c1	-9.5	27.2	33.8*	3.5	25.9	7.2
CC1=C(C(=O)Nc2ccccc2)C2(CCCCC2)C(C#N)C(SCC(=O)Nc2nccs2)=N1 (stereo not drawn)	7.0	/	/	/	/	/
Cc1cccc(C)c1NC(=O)C(c1ccc(-c2ccccc2)cc1)n1c(=O)c(-c2ccco2)nc2ccccc21 (stereo not drawn)	/	/	32.9*	/	/	-1.6
COCCNC(=S)N1C[C@H]2CON(C)[C@H]2C[C@H]1c1ccccc1Br	/	/	32.6*	/	/	-20.8
Cc1cccc(-n2ncc3c(=O)[nH]c(-n4nc(C)cc4NC(=O)c4ccc(Br)o4)nc32)c1	-5.0	/	/	/	/	/
Cc1ccc(-n2nc(C)c(C=NNC(=O)c3cccs3)c2Cl)cc1	3.5	/	/	/	/	/
CCOc1ccc(CCN2C(=S)N([C@@H](Cc3ccccc3)CN3CCCC3CN3C(=S)NC[C@@H]3Cc3ccccc3)C[C@@H]2Cc2ccc(O)cc2)cc1 (stereo partly drawn)	/	/	29.7*	/	/	-4.9
COc1cc2c(cc1NCc1ccccn1)oc1ccccc12	17.0	2.0	29.7*	8.0	22.3	-4.5
COc1ccc(NC(=O)c2ccc(OCC3CCCO3)cc2)cc1OC (stereo not drawn)	-7.5	/	37.6*	/	/	-13.6
O=C(O)c1cccc(Cn2c(Cl)c(/C=N/NC(=O)c3cc4ccccc4cc3O)sc2=O)c1	i	-7.4	30.2*	3.1	20.4	23.4
CC1CCCC(C)N1CCNC(=O)C1CCCN(S(C)(=O)=O)C1 (stereo not drawn)	-9.0	/	/	/	/	/
Cc1noc(C)c1C(=O)OCC(=O)Nc1ccc(N2CCOCC2)cc1	-6.1	/	31.7*	/	/	-11.5
COc1ccc(OC)c(/C=C2\SC(=S)N(NS(=O)(=O)c3ccc(C)cc3)C2=O)c1	-5.6	-0.4	33.0*	1.7	/	8.1
COc1cccc(CNC(=O)C(=O)NC[C@@H](c2ccco2)N2CCOCC2)c1	-16.0	/	/	/	/	/
CCc1ccc(-c2nc(CN3CCC(C(=O)NCCN(CC)c4ccccc4)CC3)c(C)o2)cc1	28.1	2.0	-1.6	0.5	23.5	/
CC(C(=O)Nc1nc(-c2ccc(F)c(F)c2)cs1)N1C(=O)C2CC=CCC2C1=O (stereo not drawn)	1.2	/	30.8*	/	/	-8.3
CCOC(=O)Cc1nnc(Nc2cc(C)ccc2C)c2ccccc12	-12.7	-1.1	31.0*	-0.5	28.8	2.9
COc1cc(C=NN=C2NC(=O)C(Cc3ccc(F)cc3)S2)ccc1O (stereo not drawn)	-9.2	/	/	/	/	/
O=C(NCC1CCN(S(=O)(=O)c2cccnc2)CC1)Nc1ccc(Cl)c(Cl)c1	6.0	/	/	/	/	/
CCOc1ccc(NC(=O)c2ccc3c(c2)OCCO3)cc1S(=O)(=O)N(CC)CC	-10.3	/	32.3*	/	/	-16.2
CC1CN(C(=O)Cn2cc(SCc3cccc4ccccc34)c3ccccc32)CC(C)O1 (stereo not drawn)	-10.0	/	/	/	/	/
COc1cc(CCc2ccccc2)c(C(=O)O)c(O)c1C/C=C(/C)CCC=C(C)C	-3.4	/	35.7*	/	/	46.7*
CN(C)C(=O)c1c2c(nc3ccccc13)-c1ccccc1CC2	-23.2	-2.7	32.9*	-2.7	31.9	-20.9
COc1ccc(C(=O)Nc2c(N)nc(SCC(=O)Nc3cc(C)on3)[nH]c2=O)cc1	-1.0	/	/	/	/	/
SMILES	SSB-PriA inh	RecA splice inh	CCHF vOTU inh-1	3CLpro inhibitor	DUSP3 inh	CCHF vOTU inh-2
CC(C)NC(=O)N(C)C[C@@H]1OCCCC[C@@H](C)Oc2ccc(NC(=O)Nc3ccc(F)cc3)cc2C(=O)N([C@H](C)CO)C[C@@H]1C	/	/	32.2*	/	/	-2.8
Oc1ccc(/C=N\Nc2cc(N3CCOCC3)nc(N3CCOCC3)n2)c(O)c1	/	-3.0	42.1*	-0.4	-2.2	1.6
CC(=NNC(=O)CC#N)c1cc2ccccc2oc1=O	-1.8	/	/	/	/	/
CCN(CC)c1ccc(C=Nc2ccc(N(C)C)cc2)c(O)c1	43.6	-2.9	74.1*	-0.9	34.6	-1.8
CC1=Nc2ccccc2/C1=C/c1sc(=S)n(-c2cccc(C(=O)O)c2)c1O	/	6.3	36.3*	-6.2	-6.0	25.8
O=C(O)CN1C(=O)/C(=C\c2cccc(OCc3ccc(F)cc3)c2)SC1=S	7.8	13.9	35.6*	10.7	-11.0	27.6
O=C1c2ccccc2C(=O)N1C/C=C/c1ccccc1	-14.2	-0.4	9.0	-5.8	-6.0	/
CN(C)S(=O)(=O)N1CC(c2nc(-c3ccco3)no2)C1	-16.0	/	/	/	/	/
CCN1/C(=C\C=C(C(C)=O)C(C)=O)Sc2ccccc21	9.5	-3.2	37.1*	2.1	22.7	25.0
O=C1c2ccccc2C(=O)C12OC2c1cccc2ccccc12 (stereo not drawn)	13.7	7.5	86.5*	-0.7	17.7	48.0*
CCCc1nc2c(=O)n(C)c(=O)nc-2n(C)n1	-9.0	/	113.2*	-2.5	/	93.5*
Cc1[nH][nH]c(=O)c1C(c1c(C)[nH][nH]c1=O)c1cn(Cc2cccc3ccccc23)c2ccccc12	10.8	/	48.0*	5.3	21.4	13.4
Cc1cccc2cc(C#N)c(NCCNC(=S)NCCCN3CCOCC3)nc12	-11.0	-31.6	-24.6	2.3	-7.9	/
O=C(NC(=S)Nc1ccccc1N1CCCC1)c1ccccc1Br	/	7.1	34.0*	-3.3	71.1	29.6*
Cc1ccc2nsnc2c1S(=O)(=O)N(CCO)Cc1cc2cc3c(cc2[nH]c1=O)OCCO3	-9.0	-7.4	43.5*	-3.4	10.2	-5.4
CCC1CCCCN1S(=O)(=O)c1ccc(NC(=O)c2ccncc2)cc1 (stereo not drawn)	3.5	1.1	-7.6	11.2	2.5	/
COc1ccc(OC)c(S(=O)(=O)Nc2ccc(O)c3ccccc23)c1	11.7	/	65.6*	0.4	-0.9	-13.3
CC1(C)CC(=O)C2=C(C1)OC(N)=C(C#N)C21CCC2(CC1)OCCO2	4.2	-4.7	-11.5	-1.8	3.6	/
CSC1CC2CCC(C1)N2C(=O)c1ccc(C(C)(C)C)cc1 (stereo not drawn)	7.0	/	/	/	/	/
CCOC(=O)c1[nH]c2ccc(OC)cc2c1NC(=O)c1ccc2c(c1)OCO2	-9.2	-1.5	-3.8	-0.2	6.0	/
COc1cc(/C=N/n2c(C3CCCCC3)n[nH]c2=S)ccc1O	/	-1.4	31.3*	1.9	58.2*	-15.6
CC1(Cc2ccc3c(c2)OCO3)C(=O)Nc2ccc(-c3cccc(C(F)(F)F)c3)cc21 (stereo not drawn)	/	/	-1.6	/	/	/
O=C(CN1C2CCCC1CC(NC(=O)c1ccccc1)C2)Nc1ccccc1 (stereo not drawn)	3.2	-0.7	30.2*	-0.3	25.5	-17.5
O=C(NCC(c1ccc(F)cc1)N1CCOCC1)c1cccc(C(F)(F)F)c1 (stereo not drawn)	-12.0	/	/	/	/	/
Cc1cnc(C2OCCO2)c2cccc(N)c12	/	/	38.0*	/	/	64.8*
SMILES	SSB-PriA inh	RecA splice inh	CCHF vOTU inh-1	3CLpro inhibitor	DUSP3 inh	CCHF vOTU inh-2
COc1ccc2cc([C@H](C)C(=O)OCc3cn(CC(=O)c4ccc(O)cc4)nn3)ccc2c1	-2.5	/	8.8	/	/	/
COCCCNc1nc(N)c([N+](=O)[O-])c(N2CCC(Cc3ccccc3)CC2)n1	1.0	/	/	/	/	/
O=C(CC1CCCCN1S(=O)(=O)c1ccc(F)cc1)Nc1ccc(Br)cc1F (stereo not drawn)	6.0	/	/	/	/	/
COc1cc(/C=N/N=C2/NC(=O)C(CC(=O)O)S2)ccc1OCc1ccc(Cl)cc1 (stereo not drawn)	/	-1.2	34.1*	9.8	16.4	17.5
CCNc1cc(C)nc(N2CCN(S(=O)(=O)c3cc(C)c(C)cc3C)CC2)n1	-8.0	/	/	/	/	/
Cc1ccc2c(c1)N(C)C(=O)c1cc(NS(=O)(=O)CBr)ccc1O2	-4.0	/	/	/	/	/

Compound activity from PubChem BioAssay.
